An excerpt weighted towards active compounds, which were near 2.1% of everything screened.
TDP43 rescue: inhibitors of TDP-43 toxicity in yeast; 1.8% of 410,000 active; TDP-43 expressing yeast growth rescue, BacTiter-Glo, 24 h; Potency, µM (doses to about 46.1 µM), without a hit: at the highest dose growth rescue (activation), hits mostly activators; also: % of control where 0% means no effect; nearly all actives have a fitted effect of over 50% in size
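In this qHTS, compounds that restore growth of yeast expressing TDP-43 appear as activators. Cells (OD600=0.02, galactose medium, raffinose-pregrown) are incubated with compound 24 hr at 30 deg C and growth is quantified by BacTiter-Glo.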
FUS yeast rescue: FUS proteinopathy suppression in yeast; S. cerevisiae FUS-expressing, growth rescue, OD600, 24 h; Potency, µM (titrated, usually from 76.6 µM), usual class: activators; 0.24% of 390,000 active;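 also: plate controls were DMSO vehicle for no effect and reference control for full effect; nearly all actives have a fitted effect of over 55% in size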
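Toxicity suppression screen in FUS-yeast. Cells induced with 2% galactose, starting OD 0.005, treated 24hr at 30C with compounds at multiple final concentrations; growth by OD600.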
aSyn rescue: rescues yeast growth from alpha-synuclein toxicity. AID 652106. Potency, µM (titrated, usually from 46.1 µM), without a hit: at the highest dose growth rescue (activation), most hits filed as activators. Yeast expressing alpha-synuclein, growth rescue, BacTiter-Glo, 24 h. 0.14% of 370,000 active; also: % of control where 0% means no effect; nearly all actives have a fitted effect of over 65% in size
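Rescue of yeast growth: cells expressing toxic alpha-synuclein, induced in galactose at OD600 0.02, incubated with compound 24 h at 30 C. ATP luminescence quantified growth; inhibitors of toxicity appear as activators.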
Abeta rescue: restores growth of yeast expressing A-beta42 peptide; Potency, µM (top dose mostly 46.1 µM), usual class: activators; AID 1347071; 0.063% of 410,000 active; yeast expressing A-beta42, growth rescue, OD600, 48 h; response scale: 0% DMSO, 100% iron-clioquinol control; also: nearly all actives have a fitted effect of over 55% in size
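Yeast A-beta toxicity model in growth medium with pinned compounds, 48 h at 30 C; growth read as absorbance at 600 nm. Normalized to FeCl3/clioquinol equimolar mix (positive) and DMSO (negative).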
* hit, by the source's call; i = inactive; ? = inconclusive; . = no result shown; [ ] = remark or other dose. Calls follow the shape of the dose curve; as a rule, active = well fitted curve in the direction sought with a large enough effect; inconclusive = small, poorly fitted or top-dose-only effect, or another doubt; inactive = no such curve, though single readings can be large; an effect the other way counts as inactive or inconclusive. Potency is read from the fitted curve at half-maximal effect.

SMILES	TDP43 rescue	FUS yeast rescue	aSyn rescue	Abeta rescue
Cc1ccc2c(c1)NP(=S)(Oc1ccccc1)N2 (configuration not stated)	35.5µM*	i	?	i
NC(=NCCC[C@H](N)C(=O)O)N[N+](=O)[O-]	.	.	-7.0%	.
C=C(COC(=O)CCC(=O)O)CC1CC(O)[C@]2(C)OC3CC4OC5C[C@]6(C)O[C@]7(C)CCC8OC9C[C@]%10(C)OC%11C(C)=CC(=O)OC%11CC%10OC9C[C@@H](C)C8OC7CC6O[C@]5(C)C/C=C\C4OC3CC2O1 (some centres not stated)	13.9%	7.08µM*	-1.0%	i
N#CCCN	.	.	-7.5%	.
CCCn1c(C)c(C(=O)c2ccc3ccccc3c2)c2ccccc21	.	.	-15.8%	.
CCC(=NCc1ccc2c(c1)OCO2)c1c(O)n(C2CCCCC2)c(=O)[nH]c1=O	20µM*	i	1.0%	i
COC(=O)C1=C(c2cccc(OCc3ccccc3)c2)C[C@@H]2CC[C@H]1N2C(=O)NCc1ccc(F)cc1	23.3%	?	-12.5%	i
O=C1NC(=O)C(=Cc2ccccc2Oc2ccc(F)cc2)C(=O)N1	-13.3%	i	-4.0%	i
CCC(=O)c1cn(Cc2ccccc2C#N)c2ccccc12	25.1µM*	i	5.1%	i
COc1ccc(CN2Cc3cnnn3-c3ccccc3C2c2ccccc2)cc1 (configuration not stated)	0.0%	i	13.1%	i
CCC(=NCCO)c1c(O)n(C2CCCCC2)c(=O)[nH]c1=O	24.5%	i	0.5%	i
c1ccc(C2c3ccccc3-n3nncc3CN2CC2CCCCC2)cc1 (configuration not stated)	15.8µM*	i	-28.8%	i
CC1(C)N([O])C(c2ccc(C(=O)O)cc2)=[N+]([O-])C1(C)C	.	.	-4.8%	.
COc1ccc(/C=N/N=C(/N)N[N+](=O)[O-])c(OC)c1	14.4%	i	0.5%	i
COc1ccccc1N=Nc1ccc(N)c(C)c1	?	i	-6.7%	i
CC(C)(O)[C@H]1O[C@H]2CC[C@@]3(C)[C@@](O)(CC[C@H]4Cc5c([nH]c6ccccc56)[C@@]43C)C2=CC1=O	22.4µM*	?	2.6%	?
O=C1CCN(C(=O)CCCn2c(=O)oc3ccccc32)CC1	2.4%	i	0.9%	i
N#Cc1ccccc1Cn1cc(C(=O)C2CC2)c2ccccc21	20µM*	i	10.7%	i
COc1ccc(C(=O)C(C)(C)NO)cc1	11.2µM*	i	?	?
O=C1c2ccccc2-n2nncc2C2c3cc(Br)ccc3CCN12 (configuration not stated)	35.5µM*	i	-3.3%	i
C[C@H]1CCCC=CC2C[C@H](O)C[C@@H]2[C@H](O)C=CC(=O)O1 (some centres not stated)	.	.	-0.3%	.
O=C1NCCOC(=O)[C@@H](Cc2ccc(F)cc2)CC/C=C/C[C@@H]1CC(=O)N(CCO)Cc1ccccc1	22.5%	?	0.8%	i
CCCCCCCCCCCCCC(=O)O[C@@H]1[C@@H](C)[C@@]2(O)[C@@H](C=C(CO)C[C@@]3(O)C(=O)C(C)=C[C@@H]23)C2C(C)(C)[C@@]21OC(C)=O (some centres not stated)	.	.	7.7%	.
Cc1cccc(OCCNc2ncccc2[N+](=O)[O-])c1	?	i	9.9%	i
O=C(CCn1c(=O)oc2ccccc21)N1CCN(c2ccccc2Cl)CC1	12.6µM*	i	7.5%	i
SMILES	TDP43 rescue	FUS yeast rescue	aSyn rescue	Abeta rescue
S=C(NCCc1ccccc1)N1Cc2ccccc2-n2nncc2C1	22.4µM*	i	-0.5%	i
CN1C(=O)C(=Cc2ccccc2Oc2ccc(Cl)c(F)c2)C(=O)N(C)C1=O	22.4µM*	i	4.9%	i[9.22 µM]
Cc1ccccc1-c1ccc2c(c1)C1c3c(-c4ccccc4)nnn3-c3ccccc3C(=O)N1CC2 (configuration not stated)	?	?	2.4%	i
S=C(NCCc1ccccc1)N1Cc2cc(N3CCCCC3)ccc2-n2nncc2C1	35.5µM*	?	12.1%	i
C=CCOC(=O)COc1cc(C)cc2oc(=O)c3c(c12)CCC3	14.1µM*	?	-0.3%	i
Cc1ccc(-c2nc(CN3C(=O)CN=C(c4ccccc4)c4ccccc43)c(C)o2)cc1	4.7%[9.22 µM]	i	.	i
Cc1onc(-c2ccccc2)c1C(=O)N[C@@H]1C(=O)N2C1SC(C)(C)[C@@H]2C(=O)O (some centres not stated)	?	i	-0.4%	i
COc1ccc(C(=O)C23CN4CN(CN(C4)C2)C3)cc1	-23.1%	i	-9.0%	i
CCC(=O)O[C@H]1CC[C@H]2[C@@H]3CCC4=CC(=O)CC[C@]4(C)[C@H]3CC[C@]12C	14.1µM*	i	0.6%	i
COc1ccc(Nc2nc(N)nc(CSc3nc4ccccc4s3)n2)cc1	20µM*	?	.	i
C=C1C=C(C(F)F)n2ncc(C(=O)NCc3ccccc3F)c2N1	.	.	-0.1%	.
COc1nnc(-c2ccc(N3CCCCC3)c(NC(=O)c3ccccc3)c2)c2ccccc12	?	i	.	i
COC(=O)C1=C(c2cccc(OCc3ccccc3)c2)C[C@@H]2CC[C@H]1N2C(=O)NCc1ccc2[nH]ccc2c1	-1.0%	8.91µM*	-5.0%	i
O=[N+]([O-])c1ccc(S(=O)(=O)N2CCn3cccc3C2c2ccccc2F)cc1 (configuration not stated)	22.4µM*	?	.	i
COc1ccc(OC)c(/C=N/OC(=O)Nc2ccc(Cl)cc2)c1	17.8µM*	i	-15.2%	i
COc1cc(-n2c(=S)[nH]c3ccccc3c2=O)c(Cl)cc1Cl	?	i	-1.7%	i
NN=C1C(Cl)=C(Cl)C(Cl)=C1Cl	17.8µM*	i	4.0%	i
CC(=O)O[C@@]12CO[C@@H]1C[C@H](OC1OCC(O)C(O)C1O)[C@@]1(C)C(=O)[C@H](O)C3=C(C)[C@@H](OC(=O)[C@H](O)[C@@H](NC(=O)c4ccccc4)c4ccccc4)C[C@@](O)([C@@H](OC(=O)c4ccccc4)C12)C3(C)C (some centres not stated)	6.5%	10µM*	4.7%	i
N#Cc1ccccc1Cn1cc(C(=O)c2ccco2)c2ccccc21	14.8%	i	1.6%	i
Cc1oc(-c2ccccc2Cl)nc1CN1C(=O)CN=C(c2ccccc2)c2ccccc21	35.5µM*	i	-30.9%	i
CC(C)Oc1cc(-n2c(=S)[nH]c3ccccc3c2=O)c(Cl)cc1Cl	10µM*	i	-5.3%	i
C#CCOc1ccc2c(c1)c(C(C)=O)c(C)n2Cc1ccccc1	20µM*	i	-9.1%	i
c1ccc2sc(C3(N4CCCCC4)CCCCC3)cc2c1	.	.	3.8%	.
Cc1cccc(NC(=O)c2cc3c(=O)n4ccccc4nc3n2C)c1C	?	i	.	i
Nc1cnn(-c2ccccc2)c(=O)c1Cl	8.2%	i	-1.4%	i
CCCCSc1nc2c(cnn2-c2ccccc2)c(=O)n1N	15.8µM*	i	-29.3%	i

High-throughput results as filed in PubChem.
